Source: PubChem BioAssay (EPA / NIEHS)
Results filed as inconclusive are left out. Activity calls are given as the source filed them. Rule for the calls: active = hit-call score of the fitted dose curve at least 0.9, where 1 is the maximum; inconclusive = response in the unintended direction; inactive = score below 0.9.

Assay: Tanguay_ZF_120hpf_SNOU_legacy: (Legacy) Oregon State University Tanguay Lab 120 Hour Post-fertilization zebrafish Assay for Snout Malformation (AID 2283637)
Description: Tanguay_ZF_120hpf_legacy is a whole embryo, multiplexed endpoint assay using zebrafish larvae exposed for 120 hours post fertilization on a 96-well plate.Tanguay_ZF_120hpf_SNOU_legacy is one of one assay component(s) measured or calculated from the Tanguay_ZF_120hpf_legacy assay. It is designed to make measurements of zebrafish development as detected with brightfield microscopy of developing zebrafish embryos.Data from the assay component Tanguay_ZF_120hpf_SNOU_legacy was analyzed into 1 assay endpoints. This assay endpoint, Tanguay_ZF_120hpf_SNOU_legacy, was analyzed in the positive analysis fitting direction relative to DMSO as the negative control and baseline of activity. Using a type of morphology reporter, gain-of-signal activity can be used to understand changes in developmentals as they relate to the whole embryo. To generalize the intended target to other relatable targets, this assay endpoint is annotated to the zebrafish development intended target family, where the subfamily is embryonic snout morphogenesis.
Zebrafish husbandry: Tropical 5D wild-type adult zebrafish were housed in at an approximate density of 1000 per 100 gallon tank at the Sinnhuber Aquatic Research Laboratory, Oregon State University, Corvallis, OR. Each tank was kept at standard laboratory conditions of 28C on a 14-h light/10-h dark photoperiod in fish water consisting of reverse osmosis water supplemented with a commercially available salt (Instant Ocean). Spawning funnels were placed into the tanks the night prior, and embryos were collected and staged. To increase bioavailability, the chorion was enzymatically removed using pronase (63.6mg/ml, >/= 3.5U/mg, Sigma-Aldrich: P5147) at 4 hours post fertilization (hpf) using a custom automated dechorionator.Chemical exposures: Six hpf dechorionated embryos were placed 1 embryo per well in a 96-well plate prefilled with 90 ul of EM using automated embryo placement systems (AEPS). Ten microliters of each row of dilution plate 2 was added to 2 exposure plates. The final DMSO concentration used was 0.64% (vol/vol). Thirty-two embryos were also exposed to 5uM trimethyltin chloride (positive control). Plates were sealed to prevent evaporation and foil covered to reduce light exposure and kept in a 28C incubator. Embryos were statically exposed until 120 hpf. At 24 hpf, embryos were assessed for photomotor response using a custom photomotor response analysis tool (PRAT) and for developmental toxicity endpoints (MO24: mortality at 24 hpf, DP: developmental progression, SM: spontaneous movement, and NC: notochord distortion). At 120 hpf, locomotor activity was measured using Viewpoint Zebralab and assessed for 18 endpoints. Zebrafish acquisition and analysis program (ZAAP), a custom program designed to inventory, acquire, and manage zebrafish data, was used to collect developmental endpoints as either present or absent (i.e., binary responses were recorded). If mortality occurred for an embryo (at either 24 or 120 hpf), the non-mortality endpoints were not measured.

Row | SMILES | AC50 | outcome
1 | Clc1cc(Cl)c2c(c1)N=C1CCCCCN1C2 | 8.56 µM (active) | 
2 | CCCCCCCCOC(=O)c1cc(O)c(O)c(O)c1 |  | inactive
3 | CCCCCCCCOc1ccc(C(=O)c2ccccc2)c(O)c1 |  | inactive
4 | Cc1cn([C@H]2C[C@H](N=[N+]=[N-])[C@@H](CO)O2)c(=O)[nH]c1=O |  | inactive
5 | COc1cc(C(=O)NC2CCN(C)CC2)ccc1Nc1ncc2c(n1)N(C1CCCC1)CC(F)(F)C(=O)N2C | 10.1 µM (active) | 
6 | O=C(O)c1ccccc1-n1cc(C(=O)O)c(=O)c2cc(Nc3c(F)cc(F)cc3Cl)c(Cl)cc21 |  | inactive
7 | CCCCCCCCCCCO |  | inactive
8 | CCCC(=O)OCCC(C)C |  | inactive
9 | NCc1cccc(C2CCN(C(=O)c3ccc(C#Cc4ccccc4F)o3)CC2)c1 |  | inactive
10 | CCN(Cc1cccnc1)C(=O)c1cccc(Cl)c1[C@]1(C)C(=O)N(Cc2ccc(OC)cc2OC)c2ccc(Cl)cc21 |  | inactive
11 | COc1cccc([C@H](O)C2CCN(CCc3ccc(F)cc3)CC2)c1OC | 45.8 µM (active) | 
12 | C[C@]12CC[C@@H]3c4ccc(O)cc4CC[C@H]3[C@@H]1CC[C@H]2O |  | inactive
13 | CN1C(=O)CC[C@H]1c1cccnc1 |  | inactive
14 | CN(C[C@@H](CC[N+]12CCC(C3CCCCC3)(CC1)CC2)c1ccc(Cl)c(Cl)c1)C(=O)c1cc(C(F)(F)F)cc(C(F)(F)F)c1 |  | inactive
15 | Cc1occc1C(=O)Nc1ccc(C(=O)N2CCC(F)(F)/C(=C\C(=O)N3CCC(N4CCCCC4)CC3)c3ccccc32)cc1 |  | inactive
16 | CO[C@H]1/C=C/O[C@@]2(C)Oc3c(C)c(O)c4c(O)c(c(/C=N/N5CCN(C)CC5)c(O)c4c3C2=O)NC(=O)/C(C)=C\C=C\[C@H](C)[C@H](O)[C@@H](C)[C@@H](O)[C@@H](C)[C@H](OC(C)=O)[C@@H]1C |  | inactive
17 | O=C1O[C@H]([C@@H](O)CO)C(O)=C1O |  | inactive
18 | CC[C@@H]1C[C@H](N(Cc2cc(C(F)(F)F)cc(C(F)(F)F)c2)C(C)=O)c2cc(C(F)(F)F)ccc2N1C(=O)OC(C)C |  | inactive
19 | COCC(C)OCC(C)OCC(C)O (stereo not given) |  | inactive
20 | CCCOC(=O)c1cc(O)c(O)c(O)c1 |  | inactive

Row | SMILES | AC50 | outcome
21 | OCCO |  | inactive
22 | Clc1ccccc1C(c1ccccc1)(c1ccccc1)n1ccnc1 |  | inactive
23 | Oc1ccc2ccccc2c1 | 34.8 µM (active) | 
24 | COc1ccc2cc(S(=O)(=O)N[C@H](CC(=O)N[C@H](Cc3ccc(CN4[C@H](C)CCC[C@@H]4C)cc3)C(=O)N(C)C(C)C)c3ccc4c(c3)OCO4)ccc2c1 |  | inactive
25 | Cc1oc2c(NC(=O)c3c(Cl)cccc3Cl)cccc2c1C(C)(C)O |  | inactive
26 | CCCCOC(=O)CC(CC(=O)OCCCC)(OC(C)=O)C(=O)OCCCC |  | inactive
27 | CC/C(=C(/CC)c1ccc(O)cc1)c1ccc(O)cc1 |  | inactive
28 | CCCCCCCCCCCCO |  | inactive
29 | CCCCCCCC[Si](OCC)(OCC)OCC |  | inactive
30 | O=C(Nc1ccc(Cl)cc1)Nc1ccc(Cl)c(Cl)c1 |  | inactive
31 | O=C(O)Cn1c(=O)n(Cc2ccc(Br)cc2F)c(=O)c2ccc(Cl)cc21 |  | inactive
32 | CC(O)CC(C)(C)O (stereo not given) |  | inactive
33 | Cc1cc2c(cc1C(F)(F)F)N(C(=O)Nc1ccc(Oc3cccnc3C)nc1)CC2 |  | inactive
34 | CCCCOC(=O)c1ccc(O)cc1 | 24.9 µM (active) | 
35 | CCN(Cc1cccc(S(=O)(=O)O)c1)c1ccc(C(=C2C=CC(=[N+](CC)Cc3cccc(S(=O)(=O)O)c3)C=C2)c2ccccc2S(=O)(=O)[O-])cc1 |  | inactive
36 | C[C@]12CC[C@@H]3c4ccc(O)cc4CC[C@H]3[C@@H]1CCC2=O |  | inactive
37 | CC(C)(O)c1ccc(CNC(=O)c2cccnc2Oc2ccc3nonc3c2)cc1 |  | inactive
38 | CCCCCc1ccc(N)cc1 |  | inactive
39 | O=C1CCC(C2CCCCC2)CC1 |  | inactive
40 | CCO[Si](CCCNC(N)=O)(OCC)OCC |  | inactive
